Only some compounds are listed: those with a hit (about 3.5% of all), similar ones and a draw of the others.
Bead autofluor – counter-screen for toxin protease inhibitors: compound fluorescence; fluorescence intensity (no concentration beside the values); hit rate 3.1% among 360,000; AID 624483; compound autofluorescence counterscreen, microsphere flow cytometry; hits give high values; in the data active = fluorescence intensity above about 16000; inconclusive = no clear call, values can overlap the other calls
BJeLR lethal – BJeLR cell viability loss. hit rate 0.17% among 300,000. BJeLR (HRASV12) viability, CellTiter-Glo ATP luminescence, 48 h. inhibition, % (test concentration not listed). AID 1554; in the data active = inhibition above about 50%; inconclusive = no clear call, values can overlap the other calls
BoNT-A LC inh2 – blocks Botulinum neurotoxin A light chain protease | multiplex microsphere protease substrate cleavage, flow cytometry | hit rate 0.17% among 360,000 | AID 588499 | inhibition, % at 10 µM
BoNT F protease – BoNT F light chain protease inhibition | Multiplex microsphere protease cleavage assay, flow cytometry | inhibition, % at 10 µM | hit rate 0.22% among 360,000; in the data active = inhibition above about 35%, passing the limit was not always enough; inconclusive = no clear call, values can overlap the other calls
Anthrax LF prot – blocks Bacillus anthracis lethal factor protease; P15917; multiplex microsphere protease cleavage assay, LF; hit rate 0.12% among 360,000; inhibition, % at 10 µM; AID 588501
Numbers stand for hits; . = inactive; ? = inconclusive; / = not tested or not shown. Rule as the data show it, unless noted: active = inhibition above about 30%; inconclusive = no clear call, values can overlap the other calls; inactive = below that.

SMILES	Bead autofluor	BJeLR lethal	BoNT-A LC inh2	BoNT F protease	Anthrax LF prot
CCOC(=O)c1nn(-c2ccccc2)c(C#N)c1N	.	.	.	.	.
O=C(NCCO)c1cccc(Nc2nc(-c3ccccc3)c3cc(Cl)ccc3n2)c1	20185	.	.	.	.
CCN(CC)S(=O)(=O)c1ccc(N2CCOCC2)c(NC(=O)c2cc3ccccc3o2)c1	.	/	.	.	.
O=C1NC[C@@H](CCCCN2CCN(CCc3ccc(O)cc3)C(=O)C2=O)N(CCc2ccc(O)cc2)C1=O	.	/	.	.	.
CN(CC(=O)NCc1ccco1)S(=O)(=O)c1ccc2c(c1)n(C)c(=O)c(=O)n2C	24204	.	.	.	.
CCOC(=O)c1nnn(-c2ccccc2)c1C	24310	.	?	.	.
O=C(Cc1ccccc1)Nc1nc(=O)c2ccccc2s1	.	.	.	.	.
CC(=O)Nc1ccc(NC(=O)CSc2nnc(-c3cccnc3)o2)cc1	?	.	.	.	?
CC(NC(=O)c1ccc(Cl)s1)C1CCCO1 (stereo not drawn)	24646	.	.	.	.
CN(C(=O)c1cccc(S(=O)(=O)N2CCCC2)c1)C1CCCCC1	.	/	.	.	.
COc1ccc(N2C(=O)CSC23C(=O)N2c4c(cccc43)C(C)=CC2(C)C)cc1 (stereo not drawn)	16577	.	.	.	.
CCOC(=O)C1CCN(Cc2cn[nH]c2-c2ccc(C)cc2)CC1	.	.	.	.	.
CCCCOc1ccc(OCCSc2nc3ccccc3n2CC(=O)O)cc1	.	.	.	?	.
CCN1CCN(S(=O)(=O)c2ccc(Cl)c(C(=O)N(C)C3CCCCC3)c2)CC1	.	/	.	.	.
CCC(NC(=O)NCc1ccc2c(c1)OCO2)(C(F)(F)F)C(F)(F)F	16887	.	?	.	.
CCCCn1c(SCC(=O)Nc2cc(C)on2)nc2ccccc2c1=O	23871	.	.	.	.
Cc1cc(C(=O)Nc2cccc(C(=O)O)c2)c(C)o1	22853	.	?	.	.
CCOC(=O)c1c(CN2CCOCC2)oc2ccc(OC)cc12	21090	.	?	.	.
O=C1NC[C@H](CCCCN2CCN(Cc3ccccc3)C(=O)C2=O)N(Cc2ccccc2)C1=O	.	/	.	.	.
COc1cccc(C(=O)NCC2CCN(c3ccc(S(=O)(=O)N4CCOCC4)cc3)CC2)c1	.	.	.	.	.
CC(C)CCNC(=O)[C@@H](Cc1ccccc1)NC(=O)CC[C@H]1O[C@@H](n2ccc(=O)[nH]c2=O)[C@H](O)[C@@H]1O	.	/	.	.	.
O=C1C(Br)=Cc2cccc3cccc1c23	.	.	59.0	.	29.9
CC(=O)Oc1ccc(C23c4ccccc4C2(OC(C)=O)c2cc(OC(C)=O)ccc23)cc1 (stereo not drawn)	.	/	.	.	.
OC(c1ccc(Cl)c(F)c1)c1ncc(-c2ccccc2F)[nH]1 (stereo not drawn)	.	/	.	.	.
CCCCn1c(SCC(=O)N2CCCCC2)nc2cc(S(N)(=O)=O)ccc21	19717	.	.	.	.
SMILES	Bead autofluor	BJeLR lethal	BoNT-A LC inh2	BoNT F protease	Anthrax LF prot
Cn1c2ccccc2c2nnc(SC3CCOC3=O)nc21 (stereo not drawn)	23365	.	.	.	.
C[C@H](NC(=O)[C@@H]1CCCN1C(=O)[C@@H]1CCCN1C(=O)c1cccc2ccccc12)c1ccccc1	.	/	.	.	.
CCOC(=O)C1CCCN(Cc2ccccc2OCC)C1 (stereo not drawn)	19086	.	.	.	.
CCOC(=O)CSc1nnc(-c2ccc(NS(=O)(=O)c3ccc(C)cc3)cc2)o1	20276	.	.	.	.
S=C(Nc1ccccn1)Nc1ccccc1Cl	.	.	.	.	.
CC1CCN(S(=O)(=O)c2ccc(-c3nnc(SCc4cccnc4)o3)cc2)CC1	23932	.	.	.	.
Cn1c(=O)c2c(nc(SCCN3CCOCC3)n2Cc2cccc3ccccc23)n(C)c1=O	19656	.	.	.	.
C=CC1=CCN(S(=O)C(C)(C)C)[C@H]1CCO (stereo partly drawn)	.	/	.	.	.
O=C(Nc1cccc(C(F)(F)F)c1)Nc1ccc2nc([C@@H]3O[C@H](CO)[C@@H](O)[C@H](O)[C@H]3O)[nH]c2c1	.	/	.	.	.
COc1ccc(-n2nc(C)c3onc(C)c3c2=O)cc1	.	.	.	.	.
O=C1Nc2ccccc2N=C(c2ccccc2)C1Br (stereo not drawn)	.	.	.	.	.
Cc1cc2nncn2c(Cc2ccccc2)n1	.	.	.	.	.
COC(=O)C1CN(C#N)N(c2ccc(Cl)cc2)C12c1ccccc1-c1ccccc12 (stereo not drawn)	.	83.9	.	.	.
C/C(=N\OC(=O)c1ccc(Cl)cc1)c1nccs1	24861	.	.	.	.
O=S(=O)(NCc1ccc2c(c1)OCO2)c1ccc(F)cc1	.	.	.	.	.
O=C(CSCCO)Nc1ccccc1	.	.	.	.	.
CCOC(=O)C(NC(=O)CC)(Nc1nc2c(s1)CCCC2)C(F)(F)F (stereo not drawn)	.	.	.	.	.
CC(C)(C)NC(=O)C12CCC(C)(c3nc4ccccc4nc31)C2(C)C (stereo not drawn)	22617	.	.	.	.
Clc1ccccc1Nc1ncnc2c1nnn2Cc1ccccc1	16216	.	?	.	.
COc1ccc(-n2nc(N)c3c(=O)oc(N(C)C)nc32)cc1	16554	.	.	.	.
Cc1ccc(-n2c(CSc3nc(C)cc(C)n3)nnc2SCC(=O)NCc2ccco2)cc1	22159	.	?	.	.
Cc1ccccc1C(=O)NCC(=O)OCCOc1ccc(C(C)C)c(C)c1	/	.	/	/	/
N#Cc1ccc(Oc2nc(C(N)=O)cc(-c3ccccc3)n2)cc1	24851	.	.	.	.
COC(=O)c1ccc(CN2C(=O)c3ccccc3C2=O)cc1	.	.	.	.	.
COC(=O)c1c(NC(=O)Cc2cccs2)sc(C)c1C	21860	.	.	.	.
SMILES	Bead autofluor	BJeLR lethal	BoNT-A LC inh2	BoNT F protease	Anthrax LF prot
CCC(C)NC(=O)c1ccc(CS(=O)(=O)Cc2ccc(Cl)cc2)o1 (stereo not drawn)	23433	.	.	.	.
Cc1ccc(OC(C)C(=O)Nc2ccc(S(=O)(=O)Nc3cc(C)on3)cc2)cc1 (stereo not drawn)	21520	.	?	.	.
O=C(COc1ccc(S(=O)(=O)NCc2ccccc2)cc1Cl)NCc1ccncc1	.	.	.	.	.
CN(CC(=O)Nc1ccccc1C(=O)NC1CC1)Cc1ccco1	.	/	.	.	.
CC1(C)CC(=O)C(C=NCC(O)c2ccccc2)=C(O)C1 (stereo not drawn)	20941	.	.	.	.
O=C(NCCCN1CCCC1=O)c1cccc(C(F)(F)F)c1	20148	.	?	.	.
COc1cc(S(=O)(=O)NC2CCCCC2)ccc1F	.	.	.	.	.
CCc1c(C)nc2ncnn2c1NCCc1ccc(OC)c(OC)c1	18500	.	.	.	.
CC(C)C[C@H]1CNC(=S)N1C[C@H]1CCCN1C[C@H](Cc1ccc(O)cc1)N1C[C@H](Cc2ccccc2)N(CC2CCCCCC2)C1=S	.	/	.	.	.
Cc1sc2nc(SCC(=O)NCCO)n(C)c(=O)c2c1C	21991	.	?	.	.

Source: PubChem (several laboratories)
